The source of these data is PubChem BioAssay (NCI).

The panel holds about 83,000 compounds, 20% with a hit somewhere; the sample as a whole holds those more often.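 In brief: 96-well plates, 48 h treatment, single concentration, percent growth endpoint.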 Unmarked numbers belong to inactive results. The source made the active and inactive calls. The calls were made as follows: active = growth percent below 10; inactive = the rest.

What all share (experiment): NCI-60 one-dose screen, 48 h (100 = growth as untreated, 0 = no growth, -100 = all killed)
Common to all, as to conditions: 10 µM unless noted

Assay [1] has as its system SK-MEL-2 melanoma.
The test system of assay [2] is EKVX NSCLC.
Assay [3] concerns SN12C renal.
For assay [4], the system named is UO-31 renal.
The test system of assay [5] is ACHN renal.
The test system of assay [6] is A498 renal.
The test system of assay [7] is CCRF-CEM leukemia.
Assay [8] has as its system MOLT-4 leukemia.
In assay [9] the test system is SR leukemia.
Assay [10] has as its system RPMI-8226 leukemia.
The subject of assay [11] is OVCAR-8 ovarian.
In assay [12] the test system is OVCAR-5 ovarian.
Assay [13] concerns OVCAR-4 ovarian.
Assay [14] relates to SK-OV-3 ovarian.
Assay [15] deals with IGROV1 ovarian.
The test system of assay [16] is HS 578T breast.
Assay [17] concerns NCI/ADR-RES ovarian.
Assay [18] has as its system CAKI-1 renal.
Assay [19] deals with OVCAR-3 ovarian.

Turning to `COc1cnc2c(c1)C(=O)c1c-2n(CCCN2CCC(O)CC2)c(=O)c2cc(F)ccc12`, the growth in assay [1] is 3.49% (active); in assay [2] it was 2.5% (active); in assay [3], 9.71% (active); in assay [4], -89.4% (active); in [5] it was -58% (active); in assay [6] it was -87.9% (active). The growth is -2.05% (active) in assay [7]; -19.2% (active) in [8]; 0.0108% (active) in [9]; -26.2% (active) in [10]; -6.45% (active) in assay [11]; -8.07% (active) in [12]. In addition, the growth in assay [13] is -0.215% (active); in assay [14], -31.6% (active); in assay [15], 1.69% (active); in assay [16], 27.7%; in assay [17], 0.114% (active).
Consider `CC12CCC3C(=CCc4cc(O)ccc43)C1CCC2=O` (stereo not given), for which the growth in [1] was 119%; in [2] it was 72.3%; in [3], 97.5%; in [4], 76%; in [18], 92.6%; in assay [6], 102%. In addition, the growth in assay [7] is 95.5%; in assay [8], 85.4%; in assay [9], 97.6%; in [10], 87.8%; in assay [11], 101%; in assay [12] it was 102%. The growth is 107% in assay [13]; 115% in assay [14]; 107% in assay [15]; 111% in assay [19]; 104% in [16]; 102% in [17].
On to `COc1ccc2nc(-c3ccc(Cl)cc3)cc(-c3nnc(SCC(=O)Nc4ccc(C(C)=O)cc4)n3-c3ccccc3)c2c1`, for which the growth in assay [1] was 91.5%; in [2], 101%; in [3], 114%; in [4], 84.4%; in [5] it was 108%; in [6], 100%. The growth is 108% in [7]; 83% in assay [8]; 83.7% in assay [9]; 104% in assay [10]; 102% in assay [11]; 96.4% in assay [12]. For the same molecule, the growth in assay [13] was 93.7%; in assay [14], 93.9%; in assay [15], 107%; in assay [19], 96.8%; in assay [16] it was 99.5%; in assay [17], 95.2%.
Turning to `C[C@H](C(=O)N[C@@H](Cc1ccc(-c2ccccc2)cc1)C(=O)NC1CC(C)(C)N(C)C(C)(C)C1)c1ccc(-c2ccccc2)c(F)c1`, the growth was -70.9% (active) in assay [1]; -47.8% (active) in [2]; -59.2% (active) in assay [3]; -80.9% (active) in assay [4]; -87.8% (active) in [5]; -18.2% (active) in assay [6]. Further, the growth in [7] is -45.9% (active); in assay [8] it was -60.9% (active); in assay [9], -40.5% (active); in assay [10] it was -41.6% (active); in [11] it was -46.5% (active); in assay [12] it was -70.2% (active). Besides, the growth in [13] is -50.7% (active); in assay [14], -33.3% (active); in assay [15], -26.4% (active); in assay [19], -82.9% (active); in assay [16], -35.1% (active); in assay [17] it was -5.29% (active).
For `BrC1CC(Br)c2c1c1c(c3c2C(Br)CC3Br)C(Br)CC1Br` (stereo not given), the growth was 115% in [1]; 101% in assay [2]; 109% in assay [3]; 39.9% in [4]; 87.2% in [5]; 94.5% in assay [18]. The growth in [6] was 117%; in assay [7], 114%; in assay [8] it was 75.8%; in [10] it was 92.9%; in [11] it was 85.2%; in [12], 99.2%. In addition, the growth in assay [13] was 106%; in [14], 102%; in assay [15], -20.2% (active); in assay [19], 150%; in assay [16] it was 93.6%; in [17], 91%.
As to `O=[N+]([O-])c1ccc2[nH]cc(-c3c4ccccc4cc4[nH]c5ccc([N+](=O)[O-])cc5c34)c2c1`, the growth in [1] was 2.23% (active); in assay [2] it was 39.4%; in assay [3] it was 36.7%; in assay [4], 13.2%; in assay [5], 15.4%; in assay [18] it was 25.3%. Further, the growth in assay [7] is 7.25% (active); in assay [8], 6.8% (active); in [9], 10.2%; in assay [10], 11.6%; in assay [12], 67.8%; in assay [13] it was 26.7%. The growth was 64.4% in assay [14]; 18.7% in assay [15]; -7.76% (active) in assay [19]; 30.4% in assay [16]; 8.13% (active) in [17].
Turning to `COc1cc(C2CC(c3ccc(C)cc3)=NN2C=O)ccc1OCCN(C)C` (stereo not given), the growth in [1] was 98.4%; in [2] it was 90.1%; in assay [3] it was 95.2%; in [4], 64.5%; in assay [6], 92.4%; in assay [7] it was 88.7%. In addition, the growth is 77.8% in [8]; 89.2% in assay [9]; 90.2% in assay [10]; 92.6% in assay [11]; 94.3% in [12]; 97.9% in assay [13]. The growth in [14] is 96.2%; in assay [15], 101%; in assay [19], 103%; in assay [16], 87.5%; in assay [17] it was 90.9%.
Take `Cc1ccc(C(NC(=O)c2ccccc2)c2ccc3cccnc3c2O)cc1` (stereo not given): the growth in assay [1] was 18.5%; in assay [2] it was 17.3%; in [3], 14.1%; in [4], -3.13% (active); in [18], 9.05% (active); in assay [6], 24.9%. For the same molecule, the growth in assay [7] was 5.39% (active); in [8] it was 8.31% (active); in assay [9], 11%; in assay [10], 14.9%; in assay [13], 19.8%; in assay [14], 19.3%. Moreover, the growth in assay [15] was 17.1%; in [19], 31.5%; in assay [16], 69.5%; in assay [17], 14%.
With `N#CC1c2ccccc2C=CN1C(=O)N(c1ccccc1)c1ccccc1` (stereo not given), the growth is 88.2% in [1]; 102% in assay [2]; 76.1% in assay [3]; 36.5% in [4]; 12.3% in assay [5]; 2.37% (active) in assay [18]. Further, the growth in [7] was 3.82% (active); in assay [8], 3.19% (active); in [9] it was 1.1% (active); in assay [11], 76%; in assay [12], 107%; in [13], 77%. Besides, the growth in assay [14] is 110%; in assay [19] it was -34.3% (active); in [16], 52.9%; in [17], 96.2%.
